Shown are actives, neighbours in structure and some others; about 17% of the full set was active somewhere.
DT40 TDP1 CPT: growth inhibition of DT40 Tdp1-/-;hTDP1 cells with camptothecin (screen for TDP1 inhibitors) | chicken DT40 Tdp1-/-;hTDP1 cells + 20 nM CPT, ATP luminescence, 48 h | Potency, µM (top dose mostly 46.2 µM), without a hit: top-dose activity change, negative = growth inhibition, most hits filed as inhibitors | 420,000 tested, 12% active | AID 686979; also: % is scaled to controls: 0 for no effect and ±100 for the full control effect; nearly all actives have a fitted effect of over 55% in size
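Chicken DT40 Tdp1-/- cells stably complemented with human TDP1 were seeded at 400 cells/well in medium containing 20 nM camptothecin, exposed to pin-transferred compounds, and grown at 37 °C for at least 48 hr. Viability was read as ATP luminescence.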
TDP1 inh: TDP1 (human) enzyme inhibition; Potency, µM (highest dose often 130 µM), inactives show at the top dose activity change, negative = inhibition, most hits filed as inhibitors; AID 485290; Q9NUW8; 350,000 tested, 0.28% active; recombinant TDP1, AlphaScreen DNA substrate cleavage; also: % is scaled to controls: 0 for no effect and ±100 for the full control effect; nearly all actives have a fitted effect of over 40% in size
Target sequence (Q9NUW8 whole entry, looked up): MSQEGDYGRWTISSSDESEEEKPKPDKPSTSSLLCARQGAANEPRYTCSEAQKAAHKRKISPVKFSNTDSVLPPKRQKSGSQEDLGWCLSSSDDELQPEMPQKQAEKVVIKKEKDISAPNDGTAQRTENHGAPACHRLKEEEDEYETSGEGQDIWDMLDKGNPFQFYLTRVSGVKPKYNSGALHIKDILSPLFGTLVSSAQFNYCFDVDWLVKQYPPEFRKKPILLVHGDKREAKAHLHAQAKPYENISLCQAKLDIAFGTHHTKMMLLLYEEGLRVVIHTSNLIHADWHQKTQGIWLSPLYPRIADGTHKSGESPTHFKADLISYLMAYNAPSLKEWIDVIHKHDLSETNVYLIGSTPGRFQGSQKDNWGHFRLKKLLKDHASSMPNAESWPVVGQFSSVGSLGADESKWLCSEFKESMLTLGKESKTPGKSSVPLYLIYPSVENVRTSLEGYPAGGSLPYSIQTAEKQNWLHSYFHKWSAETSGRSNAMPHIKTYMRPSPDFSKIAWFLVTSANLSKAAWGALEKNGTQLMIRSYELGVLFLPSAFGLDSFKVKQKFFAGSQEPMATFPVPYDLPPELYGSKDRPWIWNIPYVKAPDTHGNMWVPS
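Here, a 5' biotin and 3' phosphotyrosine-FITC DNA oligonucleotide reports Tdp1 activity: intact substrate bridges AlphaScreen beads, while cleavage leaves a 3' phosphate and drops signal. All incubations at room temperature.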
ClpP mod: qHTS Assay for Activators of ClpP | ATP-dependent Clp protease proteolytic subunit (Bacillus subtilis (strain 168)), P80244 | purified B. subtilis ClpP, FRET peptide cleavage, 20 min | Potency, µM (top dose mostly 57.5 µM), for inactives: at the top dose activity change, negative = active | 340,000 tested, 1.9% active; active = well fitted falling curve with a large enough effect; inconclusive = small, poorly fitted or top-dose-only effect; inactive = no such curve, though single readings can be large or run the other way; also: the source files actives as falling curves though it sought activators and does not explain the sign; nearly all actives have a fitted effect of over 65% in size
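Buffer: 100 mM Tris/HCl pH8, 100 mM KCl, 0.05% low protease BSA, 2.5% glycerol, 0.01% Tween-20. ClpP 10 microg/mL final; 20 min RT; delta FRET normalized to ADEP and DMSO controls.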
TDP1 cell noCPT: qHTS for Inhibitors of human tyrosyl-DNA phosphodiesterase 1 (TDP1): qHTS in cells in absence of CPT; DT40 Tdp1-/- hTDP1 cells, no CPT, ATP luminescence, 48 h; Potency, µM (top dose mostly 46.2 µM), for inactives: at the highest dose activity change, negative = growth inhibition, actives largely listed as inhibitors; 420,000 tested, 15% active; AID 686978, 2013; also: % is scaled to controls: 0 for no effect and ±100 for the full control effect; nearly all actives have a fitted effect of over 55% in size
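Seeded 400 DT40-hTDP1 cells/well (vehicle DMSO, no 20 nM CPT); pinned compounds; ≥48 hr at 37 °C; CellTiter-Glo luminescence as viability measure.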
* = called active by the depositor; [ ] = remark or other dose. Unless noted, calls follow the shape of the dose curve; as a rule, active = well fitted curve in the direction sought with a large enough effect; inconclusive = small, poorly fitted or top-dose-only effect, or another doubt; inactive = no such curve, though single readings can be large; an effect the other way counts as inactive or inconclusive. Potency is read from the fitted curve at half-maximal effect.

`CCC(CO)Oc1cc(NCc2ccc(C(F)(F)F)cc2)c2ncn(C(C)C)c2c1` (stereo not given) gave DT40 TDP1 CPT inconclusive, TDP1 inh 7.2%, ClpP mod -0.1% and TDP1 cell noCPT inconclusive.
For CC(NCC(=O)NC(=O)NCCC1=CCCCC1)c1ccc(S(N)(=O)=O)cc1 (stereo not given) the results were DT40 TDP1 CPT -18.5%, ClpP mod -1.7% and TDP1 cell noCPT -8.6%.
Screening CCOC(=O)COc1ccc(C(=O)c2ccccc2)c(O)c1 returned DT40 TDP1 CPT 1.0%, TDP1 inh -5.2%, ClpP mod 0.9% and TDP1 cell noCPT -11.3%.
Screening CCOC(=O)c1c(C)n(-c2ccccc2)c2ccc(OC(=O)COc3ccccc3)cc12 returned DT40 TDP1 CPT inconclusive, TDP1 inh 8.6%[2.28 µM], ClpP mod 3.8% and TDP1 cell noCPT -14.4%.
`CCCCNC(=O)C[C@@H]1C[C@@]2(C(=O)OC)CCCCC=C2N(Cc2ccc(Cl)cc2Cl)C1=O` gave DT40 TDP1 CPT inconclusive, ClpP mod -4.6% and TDP1 cell noCPT 16.4µM*.
`O=C(Nc1cc(S(=O)(=O)N2CCOCC2)ccc1N1CCOCC1)c1cc2c(s1)CCC2` gave DT40 TDP1 CPT -0.8% and TDP1 cell noCPT 23.1µM*.
Screening COc1ccccc1-c1cc(NC(=O)COc2ccccc2Cl)n(-c2ccccc2)n1 returned DT40 TDP1 CPT -23.9%, TDP1 inh 0.0%, ClpP mod -0.5% and TDP1 cell noCPT -20.5%.
O=C(NN1C(=O)NC2(CCCCC2)C1=O)c1ccc(-c2ccc(Cl)cc2)o1 was read as DT40 TDP1 CPT inconclusive, TDP1 inh 2.4%, ClpP mod 6.31µM* and TDP1 cell noCPT inconclusive.
For Cc1c(C)c2ccc(OC(C)C(=O)NCc3ccccn3)cc2oc1=O (stereo not given) the results were DT40 TDP1 CPT 9.5%, TDP1 inh 3.3%, ClpP mod 4.0% and TDP1 cell noCPT 1.0%.
Screening COc1ccccc1CC(O)CC1c2c(cc3c(c2OC)OCO3)CCN1C (stereo not given) returned DT40 TDP1 CPT 11.6µM*, ClpP mod -5.1% and TDP1 cell noCPT 10.3µM*.
Screening O=C1c2cccc3c(N4CCCCC4)ccc(c23)C(=O)N1c1cccc(O)c1 returned DT40 TDP1 CPT inconclusive, TDP1 inh -6.0% and TDP1 cell noCPT inconclusive.
For Cc1ccc(CN2CCc3nc(Nc4ccc5c(c4)OCCO5)ncc3C2)cc1 the results were DT40 TDP1 CPT inconclusive, TDP1 inh 8.8%, ClpP mod -2.5% and TDP1 cell noCPT 20.6µM*.
Screening O=C(Nc1cc2c(oc1=O)CCCC2=O)c1ccc(Cl)cc1 returned DT40 TDP1 CPT -20.3%, TDP1 inh 12.6µM*, ClpP mod -5.5% and TDP1 cell noCPT 9.6%.
Screening Cc1cc(C)c(NC(=O)Cn2c(=O)n(CCc3ccccc3)c(=O)c3ccccc32)c(C)c1 returned DT40 TDP1 CPT 14.6µM*, TDP1 inh -1.8%, ClpP mod 1.8% and TDP1 cell noCPT 20.6µM*.
CCCC(=O)Nc1nc2ccc(NC(=O)c3ccccc3F)cc2s1 was read as DT40 TDP1 CPT 1.84µM*, TDP1 inh 3.0%, ClpP mod -1.9% and TDP1 cell noCPT 2.06µM*.
For CC1CCN(C(=O)c2cc3nc(-c4ccccc4)cc(-c4ccccc4)n3n2)CC1 the results were DT40 TDP1 CPT 16.4µM*, ClpP mod inconclusive and TDP1 cell noCPT 29.1µM*.
`CCOC(=O)C1=C(C)NC(=S)NC1c1ccc(OCC(=O)N2CCCCC2)cc1` (stereo not given) gave DT40 TDP1 CPT -3.2%, TDP1 inh 12.1% and TDP1 cell noCPT -4.2%.
Screening CC(=O)c1ccc(NC(=O)CSc2nccn2C2CCCC2)cc1 returned DT40 TDP1 CPT inconclusive, TDP1 inh 1.5%, ClpP mod 1.1% and TDP1 cell noCPT inconclusive.
For CN(C)c1ccc(/C=N/N=C2/NC(=O)/C(=C/c3ccc([N+](=O)[O-])cc3)S2)cc1 the results were DT40 TDP1 CPT inconclusive, TDP1 inh 6.7%, ClpP mod -5.0% and TDP1 cell noCPT 16.4µM*.
Screening COc1ccc(CC(C)N2CCN(c3cccc(C(F)(F)F)c3)CC2)cc1OC (stereo not given) returned DT40 TDP1 CPT inconclusive, TDP1 inh 1.8%, ClpP mod -2.1% and TDP1 cell noCPT 25.9µM*.
Cc1cccc(C)c1N1CC(c2nc3ccccc3n2CC(=O)OC(C)C)CC1=O (stereo not given) was read as DT40 TDP1 CPT inconclusive, TDP1 inh 5.7%, ClpP mod 0.7% and TDP1 cell noCPT 16.4µM*.
CCCCn1nnnc1C(c1cc2ccccc2o1)N1CCN(CCN(C)C)CC1 (stereo not given) was read as DT40 TDP1 CPT inconclusive, ClpP mod 1.2% and TDP1 cell noCPT 20.6µM*.
CCCC[C@@H]1C[C@H]1[C@@H](NP(=O)(c1ccccc1)c1ccccc1)c1ccccc1OC was read as TDP1 inh 8.1%.
For COc1cc(OC)c(OC)cc1CN1CCOc2ccc(CN3C[C@@H](C)O[C@@H](C)C3)cc2C1 the results were DT40 TDP1 CPT -18.6%[9.04 µM] and TDP1 cell noCPT inconclusive.
COC(=O)c1nc(NC(=S)NC(=O)c2cccs2)sc1C was read as DT40 TDP1 CPT -22.8%, TDP1 inh 3.8%, ClpP mod -1.7% and TDP1 cell noCPT -24.9%.
For Nc1ccccc1S(N)(=O)=O the results were DT40 TDP1 CPT 7.1%, TDP1 inh 3.0%[56.1 µM], ClpP mod 1.9% and TDP1 cell noCPT -11.7%.
For CCCNC(=O)c1cc(C2CCCN(C(=O)c3ccc(NC(C)=O)cc3)C2)on1 (stereo not given) the results were DT40 TDP1 CPT 1.9%, ClpP mod 0.6% and TDP1 cell noCPT -31.0%.
`CCOc1ccc(CCN2C(=S)N([C@@H](Cc3ccc(O)cc3)CN3CCC[C@@H]3CN3C(=S)NC[C@@H]3CC(C)C)C[C@@H]2Cc2ccc(O)cc2)cc1` gave DT40 TDP1 CPT 5.17µM*, ClpP mod -0.2% and TDP1 cell noCPT 3.66µM*.
COc1cc2c(cc1NC(=O)CSc1ccccc1)oc1ccccc12 was read as DT40 TDP1 CPT inconclusive, TDP1 inh -5.5%, ClpP mod -18.8% and TDP1 cell noCPT inconclusive.
Screening COc1cccc(NC(=O)Nc2nnc(-c3ccccc3SCc3ccccc3)s2)c1 returned DT40 TDP1 CPT inconclusive, TDP1 inh -3.0%, ClpP mod -23.3% and TDP1 cell noCPT inconclusive.
`COc1cc2c(cc1[N+](=O)[O-])-c1ccccc1C2` gave DT40 TDP1 CPT -15.1% and TDP1 cell noCPT -12.8%.
`COC(=O)[C@@H]1CCCN1C(=O)c1c(OC)cc(=O)n2c1CCN(Cc1cc(OC)ccc1F)CC2` gave DT40 TDP1 CPT -1.8% and TDP1 cell noCPT -22.6%.
